FBA Mtb inh: Mtb FBA enzyme inhibitors, primary screen, biochemical, fluorescence, strain H37Rv; inhibition, % at 1 µM; actives 2.3% (n = 360,000); Fructose-bisphosphate aldolase (Mycobacterium tuberculosis (strain ATCC 25618 / H37Rv)), …; purified M. tuberculosis FBA, fluorescence read-out; in the data active = inhibition above about 27%
CCHF vOTU inh-1: CCHFV vOTU protease inhibitors, primary screen, biochemical, Pep-AMC substrate, fluorescence | actives 0.55% (n = 370,000) | inhibition, % at 11.5 µM | Crimean-Congo hemorrhagic fever virus L polyprotein viral ovarian tumor (vOTU) protease …
Mtb bLac sens: beta-lactam sensitization of Mtb H37Rv, H37Rv; inhibition, % at 25 µM; M. tuberculosis H37Rv growth with meropenem, percent inhibition; AID 434955, 2010; actives 0.27% (n = 330,000); call rule not given here;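 note: growth measured after seven days incubation then overnight dye step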
GDH-TPI inh: GDH-TPI coupling enzyme inhibitors, primary screen, artefact control for M. tuberculosis FBA inhibitor project, biochemical, absorbance, full deck; actives 1.2% (n = 360,000); inhibition, % at 4.8 µM; AID 588335, 2011; GDH-TPI coupled enzyme counterscreen, NADH absorbance
RecA intein inh: Mtb RecA intein splicing inhibitors, primary screen, biochemical, fluorescence, HTS; actives 0.75% (n = 290,000); Protein RecA (Mycobacterium tuberculosis (strain ATCC 25618 / H37Rv)), P9WHJ3; cell-free RecA intein splicing; inhibition, % (concentration not given with the values); in the data active = inhibition above about 30%; inconclusive = no clear call, values can overlap the other calls
Target sequence (P9WHJ3 whole entry, looked up): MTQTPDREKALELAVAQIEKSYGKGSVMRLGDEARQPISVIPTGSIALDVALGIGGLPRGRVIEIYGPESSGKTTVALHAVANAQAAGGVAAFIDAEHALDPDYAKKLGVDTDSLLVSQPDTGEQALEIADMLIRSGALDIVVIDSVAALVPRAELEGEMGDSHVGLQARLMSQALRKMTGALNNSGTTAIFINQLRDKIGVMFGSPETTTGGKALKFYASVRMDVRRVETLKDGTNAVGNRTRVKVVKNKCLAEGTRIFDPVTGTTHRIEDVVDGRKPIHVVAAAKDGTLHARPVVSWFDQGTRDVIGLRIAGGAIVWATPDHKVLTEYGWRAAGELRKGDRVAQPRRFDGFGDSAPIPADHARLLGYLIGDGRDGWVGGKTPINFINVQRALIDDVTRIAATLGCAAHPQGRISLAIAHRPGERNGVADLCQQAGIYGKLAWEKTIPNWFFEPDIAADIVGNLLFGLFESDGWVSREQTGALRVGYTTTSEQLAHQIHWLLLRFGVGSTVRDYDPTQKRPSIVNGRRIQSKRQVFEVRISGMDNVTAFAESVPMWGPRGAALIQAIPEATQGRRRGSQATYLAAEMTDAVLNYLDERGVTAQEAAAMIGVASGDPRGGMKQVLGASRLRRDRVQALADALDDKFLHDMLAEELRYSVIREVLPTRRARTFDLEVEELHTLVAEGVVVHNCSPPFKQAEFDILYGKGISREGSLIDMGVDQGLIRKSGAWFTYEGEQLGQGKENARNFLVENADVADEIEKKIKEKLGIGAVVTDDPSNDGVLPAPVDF
CCHF vOTU inh-2: CCHFV vOTU protease inhibitors, confirmation, biochemical, Pep-AMC substrate, fluorescence | shares compounds with CCHF vOTU inh-1 | Recombinant CCHFV vOTU | inhibition, % at 11.5 µM | actives 17% (n = 1,900) | AID 686976, 2013
Each line names hits and unclear results; the compound was inactive in the other large screens (follow-up assays come after a bar, where shown). Rows were chosen to be rich in hits. Some 4.2% of all compounds tested hit in one or more screens of this group. Cut-off read from the data, not from the text of the source, unless noted: active = inhibition above about 30%; inactive = the rest.

O=C1CCN(CC2CCCCC2)C=C1C(=O)c1ccccc1	CCHF vOTU inh-1 32 (no result: Mtb bLac sens, RecA intein inh) | CCHF vOTU inh-2 inactive
CCCCCCCCCCCCCCCC[n+]1cccc2ccccc21	CCHF vOTU inh-1 44 (no result: RecA intein inh) | CCHF vOTU inh-2 70
O=S(=O)(Nc1ccc(Cl)c(C(F)(F)F)c1)c1cnc[nH]1	CCHF vOTU inh-1 32 | CCHF vOTU inh-2 inactive
CC(C)(C)S(=O)N1Cc2cc(C(=O)N3CCc4ccccc4C3)nc(-c3cccc(-c4cccnc4)c3)c2[C@@H]1CCO (stereo partly specified)	CCHF vOTU inh-1 37 (no result: Mtb bLac sens, GDH-TPI inh, RecA intein inh) | CCHF vOTU inh-2 inactive
COC(=O)/C=C1\OCc2cc(OC)c(OC)cc21	CCHF vOTU inh-1 37 (no result: FBA Mtb inh, Mtb bLac sens, GDH-TPI inh, RecA intein inh) | CCHF vOTU inh-2 inactive
CCOC(=O)C1(Cc2cccc(Cl)c2)CCCN(C(=O)c2ccc(COC)s2)C1 (stereo unspecified)	CCHF vOTU inh-1 31 | CCHF vOTU inh-2 inactive
O=C(Nc1ccc(OC(F)(F)F)cc1)C1CCCCN1S(=O)(=O)c1ccccc1 (stereo unspecified)	none (no result: Mtb bLac sens, RecA intein inh)
Cc1cccc2c(=O)c(-c3ccc(Cl)cc3)c(NC(=O)c3ccco3)oc12	CCHF vOTU inh-1 30 | CCHF vOTU inh-2 inactive
COc1cc(/C=C2\SC(=S)N(CC(=O)O)C2=O)ccc1OS(=O)(=O)c1ccc(C)cc1	CCHF vOTU inh-1 54 (no result: RecA intein inh) | CCHF vOTU inh-2 inactive
C[C@@H]1ON(C)[C@H]2C[C@H]3c4[nH]c5c(-c6ccc(Cl)cc6)cccc5c4CCN3C(=O)[C@@H]12	none (no result: FBA Mtb inh, Mtb bLac sens, GDH-TPI inh, RecA intein inh)
Cc1ccccc1CNC(=S)OC1CCC12CCC(c1ccccc1)CC2 (stereo unspecified)	none (no result: FBA Mtb inh, Mtb bLac sens, GDH-TPI inh, RecA intein inh)
C#CCN1CC(COc2ccccc2)Oc2cccc(Oc3ccc(SC)c(C)c3)c2S1(=O)=O (stereo unspecified)	CCHF vOTU inh-1 31 (no result: FBA Mtb inh, Mtb bLac sens, GDH-TPI inh, RecA intein inh) | CCHF vOTU inh-2 inactive
COc1ccc(N=Cc2c(O)n(C)c(=O)n(C)c2=O)cc1	none
C[C@@H]1ON(C)[C@H]2C[C@H]3c4[nH]c5c(-c6cccc(Cl)c6)cccc5c4CCN3C(=O)[C@@H]12	none (no result: FBA Mtb inh, Mtb bLac sens, GDH-TPI inh, RecA intein inh)
CCN(CC)C(=O)CC[C@H]1CC[C@]2(CCCN(C(=O)C3CCCC3)C2)O1	none (no result: FBA Mtb inh, Mtb bLac sens, GDH-TPI inh, RecA intein inh)
COC(=O)C1CN(Cc2ccc(OC)cc2)CCS(=O)(=O)N1Cc1ccccc1 (stereo unspecified)	none (no result: FBA Mtb inh, Mtb bLac sens, GDH-TPI inh, RecA intein inh)
O=C(NCc1ccccc1)[C@@H]1CCCN1C(=O)[C@H]1CCCN1C(=O)c1ccc(Cl)cc1	none (no result: FBA Mtb inh, Mtb bLac sens, GDH-TPI inh, RecA intein inh)
CC1C/C(=C\c2ccccc2[N+](=O)[O-])c2nc3ccccc3c(C(=O)O)c2C1 (stereo unspecified)	CCHF vOTU inh-1 32 | CCHF vOTU inh-2 inactive
CC(=O)N(C)c1ccc(N=Cc2cc3c(cc2[N+](=O)[O-])OCO3)cc1	CCHF vOTU inh-1 34 | CCHF vOTU inh-2 31
Cc1nnc(NC(=O)c2ccco2)s1	none
Cc1ccc(NC(=S)N2CCCC2)cc1Cl	none
CCOC(=O)c1nnc(-c2ccccc2)nc1NC	none
COC(=O)c1cc(C(C)c2c[nH]c3ccccc23)n2ccccc12 (stereo unspecified)	none (no result: FBA Mtb inh, Mtb bLac sens, GDH-TPI inh, RecA intein inh)
Cc1cc(C)c(C)c(OCC(=O)NCC2CCCO2)c1 (stereo unspecified)	CCHF vOTU inh-1 33 | CCHF vOTU inh-2 inactive
CC(C)C(=O)Nc1ccc(C(=O)N/N=C/c2cc(Br)cc(Br)c2O)cc1	CCHF vOTU inh-1 32 | CCHF vOTU inh-2 inactive
CNC(=O)N(O)C1N(/N=C/c2ccc(N(C)C)cc2)C(=S)SC1(C)C (stereo unspecified)	none
CC(=O)N(/N=C1\Sc2ccccc2C1=O)c1ccccc1C	CCHF vOTU inh-1 47 | CCHF vOTU inh-2 38
O=C(NNC(=O)c1cc(F)c(F)cc1Cl)c1ccc(NS(=O)(=O)c2cccs2)cc1	none (no result: RecA intein inh)
O=C(O)c1cccc(Nc2ccncc2[N+](=O)[O-])c1	CCHF vOTU inh-1 30 | CCHF vOTU inh-2 inactive
C[C@@H]1CCN(C2CC2)S(=O)(=O)c2c(cccc2N2CCC[C@H]2C)O1	none (no result: FBA Mtb inh, Mtb bLac sens, GDH-TPI inh, RecA intein inh)
C=CCN1[C@H](C#N)[C@@H](c2ccc(C#Cc3ccccc3OC)cc2)[C@H]1CO	none (no result: FBA Mtb inh, Mtb bLac sens, GDH-TPI inh, RecA intein inh)
COC(=O)C1=C(C)N(Cc2ccccc2C(F)(F)F)C(=NCc2ccc(C(F)(F)F)cc2)NC1c1cccc(Cl)c1 (stereo unspecified)	CCHF vOTU inh-1 36 (no result: FBA Mtb inh, Mtb bLac sens, GDH-TPI inh, RecA intein inh) | CCHF vOTU inh-2 inactive
CCc1ccc([C@H]2C(C(=O)O)=C[C@@H](CC3CCCC3)N2S(=O)(=O)c2ccc(C)cc2)cc1	CCHF vOTU inh-1 47 (no result: RecA intein inh) | CCHF vOTU inh-2 inactive
CC(C)(C)c1ccc(S(=O)(=O)NC(=O)C2(C)CCN2C(=O)C2(c3ccc(Cl)cc3)CC2)cc1 (stereo unspecified)	CCHF vOTU inh-1 31 (no result: Mtb bLac sens, RecA intein inh) | CCHF vOTU inh-2 inactive
C=CCn1c(=O)c2c(nc3n2CCN3c2cccc(Cl)c2C)n(C)c1=O	none
Cc1c(CCCl)c(Cl)n2c(nc3ccccc32)c1C#N	none (no result: Mtb bLac sens, RecA intein inh)
COc1cc(/C=N/Nc2nncn2N)ccc1OCc1c(C)no[n+]1[O-]	CCHF vOTU inh-1 97 | CCHF vOTU inh-2 inactive
COC(=O)C1=C(C)N(Cc2ccc(C(F)(F)F)cc2)C(=NCc2ccc(OC)cc2)NC1c1ccccc1 (stereo unspecified)	CCHF vOTU inh-1 30 (no result: FBA Mtb inh, Mtb bLac sens, GDH-TPI inh, RecA intein inh) | CCHF vOTU inh-2 inactive
COCCCNC(=O)c1ccc(Cn2c(=O)c3ccccc3n(Cc3ccc(Br)cc3)c2=O)cc1	none (no result: FBA Mtb inh, Mtb bLac sens, GDH-TPI inh, RecA intein inh)
Nn1cnnc1N/N=C/c1ccc(Cl)cc1Cl	CCHF vOTU inh-1 102 | CCHF vOTU inh-2 inactive
CN(CC(O)COc1ccc(OCC(O)CN(C)C2CCCCC2)cc1)C1CCCCC1 (stereo unspecified)	none
CC[C@@H](OP(=O)(O)[C@@H](C)N)C(=O)O	none (no result: FBA Mtb inh, Mtb bLac sens, GDH-TPI inh, RecA intein inh)
CC1(c2ccccc2)NC(=O)N(CC(=O)N2CCN(S(=O)(=O)c3cccc([N+](=O)[O-])c3)CC2)C1=O (stereo unspecified)	none
COc1cc(/C=C2\SC(N3CCC(C)CC3)=NC2=O)ccc1O	none
Oc1ccc(C=Nc2cccc3ncccc23)c(O)c1	CCHF vOTU inh-1 44 | CCHF vOTU inh-2 inactive
C[n+]1cccc2cccc([O-])c21	CCHF vOTU inh-1 58 (no result: Mtb bLac sens, RecA intein inh) | CCHF vOTU inh-2 96
COc1cccc(O)c1CN1CCCC(C(=O)c2ccccc2SC)C1 (stereo unspecified)	none
COc1ccc(/C=N/Nc2nc3ccccc3[nH]2)cc1OC	none
CCOC(=O)c1cccc(NC(=O)CN(C)S(=O)(=O)c2cc3ccccc3s2)c1	none (no result: FBA Mtb inh, Mtb bLac sens, GDH-TPI inh, RecA intein inh)
O=C(CN1CCC(NC(=O)Nc2ccc(Cl)cc2)CC1)Nc1ccc2c(c1)OCCO2	none (no result: FBA Mtb inh, Mtb bLac sens, GDH-TPI inh, RecA intein inh)
CSCC(=O)NC1CCCc2c1cnn2-c1cc(F)cc(F)c1 (stereo unspecified)	CCHF vOTU inh-1 30 | CCHF vOTU inh-2 inactive
O=C(O)c1ccc(Cl)c(S(=O)(=O)N(Cc2ccccc2)c2ccc(Cl)cc2)c1	CCHF vOTU inh-1 31 | CCHF vOTU inh-2 inactive
CCN(C(=O)CN1CCN(c2nc(-c3ccccc3)cs2)CC1)c1ccccc1C	none (no result: FBA Mtb inh, Mtb bLac sens, GDH-TPI inh, RecA intein inh)
COc1ccc(C(CNC(=O)C(=O)NC2CCCCC2)N2CCN(C)CC2)cc1 (stereo unspecified)	CCHF vOTU inh-1 32 | CCHF vOTU inh-2 inactive
CCCCNS(=O)(=O)c1ccc2nc(SCC(N)=O)[nH]c2c1	none
